About 1,200 (3.2%) of roughly 38,000 compounds showed an effect of 50% or more. The median lay at about -58%. This is one part of a sample in which strong results are shown more often than they occur.
These compounds were tested on Plasmodium falciparum (assay: Calibr Malaria Delayed Death Assay SOP). Settings: concentration 4.99e-06 (unit not given; other assays of the set use mol/L).
Type: functional, organism-based
Design: scale not given: in the data most compounds retested in dose-response had high values

Point of comparison: `CNC1CCN(C2CCN(c3ccc(-c4ccco4)cc3)CC2)CC1`, “Percent Effect” value 85.81%. Against it:
- O=C(O)C(F)(F)F.O=C(O)C(F)(F)F.O=C1COC2(CCN(Cc3cccnc3)CC2)CN1c1ccccc1 — lower, -17.97%
- Cc1cnc(C(=O)N2CCCC(n3cccn3)C2)cn1 (configuration not stated) — lower, -66.69%
- CCN(C)Cc1cccc(CNC(=O)NCCc2ccccn2)c1 — lower, -13.41%
- CN(C)Cc1nnc2n1CCN(Cc1ccccn1)CC2 — lower, -1.592%
- CC(C)Nc1nc2c(s1)C(=O)CN(C(=O)NCc1ccccc1)C2 — lower, -132.7%
- CCCOc1cc(Cl)c(CN2CCNC(C(=O)NC3CC3)C2)cc1OC (configuration not stated) — lower, 74.72%
- CCOc1ccc(CN2CCNC(C(=O)NC3CC3)C2)cc1CO (configuration not stated) — lower, -11.99%
- NC(=O)COc1ccc(CN2CCNC(C(=O)NC3CC3)C2)cc1Cl (configuration not stated) — lower, -16.07%
- Cc1cc(C)n(CC(=O)N(CC2CN(C)CCO2)c2nccs2)n1 (configuration not stated) — lower, -86.12%
- COc1ccc(Cn2c(Cc3c(C)n[nH]c3C)n[nH]c2=O)cc1 — lower, -40.64%
- CN(C)CCO[C@H]1CN(C(=O)c2ccc(C#N)cc2)[C@@H]2COC[C@H]12 — lower, -51.41%
- CCCn1ncc2c(C(=O)NC(C)Cn3cccn3)cc(C3CC3)nc21 (configuration not stated) — lower, -124.5%
- Cc1cccc(CS(=O)(=O)NCC(O)Cc2ccccc2)c1 (configuration not stated) — lower, -12.6%
- O=S(=O)(Cc1cccc(F)c1)NCC(O)Cc1ccccc1 (configuration not stated) — lower, -87.6%
- Cc1cc(C)c(N(CC(O)CNCc2ccco2)S(C)(=O)=O)c(C)c1.O=C(O)c1ccccc1 (configuration not stated) — lower, 59.67%
- N#Cc1cccc(CS(=O)(=O)NCC(O)Cc2ccccc2)c1 (configuration not stated) — lower, -10.83%
- Cc1ccc(N(C)CC(O)COCc2ccccc2)c(C)c1 (configuration not stated) — lower, -54.55%
- Cc1ccc(CS(=O)(=O)NCc2ccco2)cc1 — lower, -37.35%
- Br.Cc1cc(C)c(N(CC(O)CNCc2ccccc2)S(C)(=O)=O)c(C)c1 (configuration not stated) — lower, 69.59%
- O=C(C(CNCc1ccco1)c1ccccc1)N1CCOCC1 (configuration not stated) — lower, -74.95%
- CCn1nc(C)c2nc(C)nc(NCCc3ccccc3)c21 — lower, 35.69%
- CO[C@@H]1CN(c2ccccc2)S(=O)(=O)[C@@]12CCNC2 — lower, -24.96%
- CC1c2ccsc2CCN1Cc1cc2c(cc1O)OCO2 (configuration not stated) — lower, 25.38%
- Cn1cc(C2CCCN2C(=O)c2cnc(-c3ncccn3)s2)cn1 (configuration not stated) — lower, -23.4%
- Cn1c2c(c(=O)n1C)CN(C(=O)c1cccc(F)c1)CCC2 — lower, -64.91%
- CC(CNS(=O)(=O)CCCC#N)c1ccsc1 (configuration not stated) — lower, -35.87%
- CN(C)c1ccc(C(CNS(=O)(=O)c2cccs2)N2CCCC2)cc1 (configuration not stated) — lower, 52.34%
- CCC(CO)N(Cc1cccs1)C(=O)CNS(=O)(=O)c1cccs1 (configuration not stated) — lower, -105.8%
- CN1CCc2cc(C(CNS(=O)(=O)c3cccs3)N3CCCC3)ccc21 (configuration not stated) — lower, 13.73%
- O=S(=O)(NCC(c1ccsc1)N1CCCCCC1)c1cccs1 (configuration not stated) — lower, 84.95%
- COc1ccccc1N1CCC(CNS(=O)(=O)c2cccs2)C1 (configuration not stated) — lower, 4.169%
- Cc1nc(CN2CCCN(Cc3nc4ccccc4o3)CC2)no1 — lower, -14.25%
- CSCC(=O)N1CCOC(c2nc(C(C)(C)C)n[nH]2)C1 (configuration not stated) — lower, -128.5%
- O=C(C1CC(=O)N(c2n[nH]c3cc(Br)ccc23)C1)N1CCOCC1 (configuration not stated) — lower, -162.5%
- O=C(NC1CC1)N1CCc2ncc(CN3CCOCC3)n2CC1.O=C(O)C(F)(F)F — lower, -16.42%
- O=C(CC1NC(N2CCc3ccccc32)=NC1=O)Nc1ccccc1 (configuration not stated) — lower, -56.07%
- C[C@@H]1CN(C(=O)c2cccc(F)c2)C[C@]12CCN(c1ccsc1)C2=O — lower, -98.41%
- Cc1cc(C)n(CC2CN(CC3CCCC3)CCO2)n1 (configuration not stated) — lower, -35.36%
- COc1cccc(N2CCC(N3CCOC(C(F)(F)F)C3)CC2)c1 (configuration not stated) — lower, -105.8%
- Cc1ccc(-c2cccc(N3CCC(NC4CCOCC4)CC3)c2)cc1 — lower, -119.9%
- CCS(=O)(=O)c1ccc(N2CCC(NC(C)=O)CC2)cc1 — lower, -87.36%
- COc1ccc(N2CCC(N3CCOC(C(F)(F)F)C3)CC2)cc1 (configuration not stated) — lower, -105.9%
- Cc1nc[nH]c1-c1nccn1CCN1CCCC1=O — lower, -100.3%
- CCOC[C@@H]1CC[C@H]2[C@H](CCN2C(=O)c2ccncc2F)O1 — lower, -16.41%
- Clc1cccc(N2CCC(NCc3ncc[nH]3)C2)c1 (configuration not stated) — lower, 65.12%
- Cc1cccc(OC2CCN(Cc3ncc[nH]3)CC2)c1 — lower, 7.466%
- c1ccc(CN2CCC(NCCSc3cnn[nH]3)CC2)cc1 — lower, -21.85%
- CCn1cc(CNC2CCN(c3cccc(Cl)c3)C2)cn1 (configuration not stated) — lower, 17.81%
- Brc1ccc(CN2CCC(NCc3ncc[nH]3)CC2)cc1 — lower, 82.48%
- OC1CCN(Cc2ccc(CNc3ncc(Cl)cc3F)cc2)CC1 — lower, 26.38%
- Clc1cccc(N2CCC(NCc3cc[nH]n3)C2)c1 (configuration not stated) — lower, -43.41%
- OC1CCN(Cc2ccc(CNc3ccc(Cl)cn3)cc2)CC1 — lower, -61.51%
- Clc1cc(Cl)cc(CN2CCC(NCc3ncc[nH]3)CC2)c1 — lower, 83.8%
- O=C(COc1ccccc1Br)N1CCOc2ccncc21 — lower, -65.13%
- O=C(O)C(F)(F)F.O=S(=O)(C1CC1)N1CCO[C@H]2[C@H](Oc3cccnc3)CC[C@@H]21 — lower, -58.06%
- Cc1nc(NC2CCN(C(=O)C3CC3)CC2)c2cnn(C)c2n1 — lower, -160.6%
- CNC(=O)[C@H]1C[C@@H]2CN(C(=O)c3cccnc3)C[C@@H]2N1S(C)(=O)=O.O=C(O)C(F)(F)F — lower, -51.87%
- CCN(CC)S(=O)(=O)NC1CCN(c2ccc(OC)cc2)CC1 — lower, -62%
- Cc1ccc(CN2CCC3(CC2)C(=O)NCCN3CC2CC2)o1 — lower, -112.7%
- O=C1NCCCC12CCN(S(=O)(=O)N1CCOCC1)C2 (configuration not stated) — lower, -32.12%
- Cc1ccc(Sc2ccc(CN3CCC4(CCCNC4=O)C3)o2)cc1 (configuration not stated) — lower, 71.68%
- Cc1cccc(N2CCC(N3CCC4(CCCNC4=O)C3)CC2)c1C (configuration not stated) — lower, 41%
- Cc1ccc(CN2C[C@@H](c3ccccc3)[C@@]3(CCNC3=O)C2)o1 — lower, -6.391%
- O=C1NCCCC12CCN(Cc1ccc(SC3CCCCC3)o1)C2 (configuration not stated) — lower, 54.2%
- COc1cccc(C(c2c(C)n[nH]c2O)c2c(C)n[nH]c2O)c1OC — lower, -4.815%
- O=C(O)C(F)(F)F.O=C1[C@H]2CN(S(=O)(=O)c3ccccc3)C[C@H]2CN1Cc1cccnc1 — lower, 0.7029%
- CCN(C(=O)COC)C(c1ccc(Cl)cc1)c1ccccn1 (configuration not stated) — lower, -96.63%
- CCN(CC)C(=O)COc1nc(C(C)C)no1 — lower, -177.8%
- Cc1cc(N2CCC(O)CC2)nc(C)n1 — lower, -73.43%
- Cc1cc(N2CCC(N(C)C(=O)c3cccs3)CC2)nc(C)n1 — lower, -45.9%
- Cc1nc(C)c(C)c(N2CCC(NCCOc3ccccc3)CC2)n1 — lower, 61.44%
- Cc1ccnc(N2CCC(NCCOc3ccccc3)CC2)n1 — lower, 9.901%
- CN(C)c1ccnc(N2CCC(NCCOc3ccccc3)CC2)n1 — lower, 59.77%
- O=C(COCCOc1ccccc1)NC1CCN(c2ncccn2)CC1 — lower, -10.36%
- Cc1cc(N2CCC(NC(=O)CCc3ccco3)CC2)nc(C)n1 — lower, -35.38%
- Cc1cc(N2CCC(NCCOc3ccccc3)CC2)nc(C)n1 — lower, 74.5%
- c1ccc(OCCNC2CCN(c3ncccn3)CC2)cc1 — lower, -18.18%
- O=C(COCCOc1ccccc1)NC1CCN(c2ccccn2)CC1 — lower, -45.63%
- Cc1cc(N2CCC(NC(C)Cc3ccsc3)CC2)nc(C)n1 (configuration not stated) — lower, 85.1%
- Cc1cc(N2CCC(N(C)C(=O)c3ccccc3)CC2)nc(C)n1 — lower, 16.92%
- COC1CCN(C(=O)Cn2ncc(N3CCCCC3)cc2=O)C1 (configuration not stated) — lower, -24.14%
- COCc1cc(N2CCOC(c3ccc(Cl)cc3)C2)ncn1 (configuration not stated) — lower, 9.167%
- CS(=O)(=O)N1CCOCC2(CCN(C(=O)c3ccncc3)CC2)C1.O=C(O)C(F)(F)F — lower, -27.09%
- O=C(Nc1ccccn1)C1CCN(Cc2cccc3c2OCCO3)CC1 — lower, -6.102%
- CC(C)(C)c1ncc(CNc2ccccc2SCCC(N)=O)s1 — lower, -73.84%
- Cn1cccc1C(=O)NC(C)(C(N)=O)c1cccc(Cl)c1 (configuration not stated) — lower, -31.46%
- CCC(C)NC(=O)c1cccc(CNCc2csc(C(C)C)n2)c1 (configuration not stated) — lower, 46.44%
- CCn1cnnc1C1CCN(C(=O)c2cc(C)c(C)s2)CC1 — lower, -85.96%
- CC(=O)NCCC(=O)NCC1(c2c(F)cccc2F)CCCC1 — lower, -84.52%
- CC(=O)N(C)CC(=O)NCC1(c2c(F)cccc2F)CCCC1 — lower, -102.3%
- CCC(=O)NCC(=O)NCC1(c2c(F)cccc2F)CCCC1 — lower, 72.49%
- CCS(=O)(=O)CC(=O)NCC1(c2c(F)cccc2F)CCCC1 — lower, -98.46%
- COC(=O)NCCC(=O)NCC1(c2cccc(Cl)c2)CC1 — lower, -27.72%
- COC(=O)NCC(=O)NCC1(c2c(F)cccc2F)CCCC1 — lower, 68.39%
- CC(=O)N1CCCn2nc(CNS(=O)(=O)N(C)C(C)C)cc2C1 — lower, -134.1%
- COCC(=O)N1CCC2(CCN(c3cnn(C)c3)C2=O)C1 (configuration not stated) — lower, -59.68%
- O=c1[nH]c2cc3c(cc2cc1CN1CCCC1c1ccccn1)CCC3 (configuration not stated) — lower, -51.8%
- CC(CN1CCOCC1)NC(=O)NCCc1ccc(Cl)s1 (configuration not stated) — lower, -56.29%
- Cc1n[nH]cc1CNC1(c2ccc(F)cc2)CCCC1 — lower, 82.35%
- Cc1n[nH]cc1CNC1(c2ccc(Br)cc2)CC1 — lower, 18.93%
- Cc1n[nH]cc1CNC1(Cc2ccc(Br)cc2)CCCCC1 — lower, 36.65%

Source: ChEMBL document CHEMBL3988442, “University of Dundee, Small-Polar-MMV Screening Library” (2021)
